# Measurements from PubChem BioAssay (NCI).
# “And” between values parts separate entries of the source, which are not always exact repeats. Equal values may be shown once. This is part of a sample that, as a whole, favours compounds with a hit. Of some 83,000 tested, about 20% had one in any assay.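 96-well plates, one dose, 48 hours. Percent growth reported; active if below 10.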 The source made the active and inactive calls.
# Key:
# Test in all cases: NCI-60 one-dose screen, 48 h (100 = growth as untreated, 0 = no growth, -100 = all killed)
# SK-MEL-2 melanoma = system: SK-MEL-2 melanoma
# EKVX NSCLC = system: EKVX NSCLC
# SN12C renal = system: SN12C renal
# UO-31 renal = system: UO-31 renal
# TK-10 renal = system: TK-10 renal
# ACHN renal = system: ACHN renal
# CAKI-1 renal = system: CAKI-1 renal
# A498 renal = settings: 10 µM unless noted
# CCRF-CEM leukemia = system: CCRF-CEM leukemia
# MOLT-4 leukemia = system: MOLT-4 leukemia
# SR leukemia = settings: 10 µM unless noted
# RPMI-8226 leukemia = system: RPMI-8226 leukemia
# OVCAR-8 ovarian = system: OVCAR-8 ovarian
# OVCAR-5 ovarian = system: OVCAR-5 ovarian
# OVCAR-4 ovarian = system: OVCAR-4 ovarian
# SK-OV-3 ovarian = system: SK-OV-3 ovarian
# IGROV1 ovarian = system: IGROV1 ovarian
# OVCAR-3 ovarian = system: OVCAR-3 ovarian
# HS 578T breast = system: HS 578T breast
# NCI/ADR-RES ovarian = system: NCI/ADR-RES ovarian
structure (smiles),measurement,setting,value
CN1CCN(c2ccc3nc(-c4c(N)c5c(F)cccc5[nH]c4=O)[nH]c3c2)CC1,growth,SK-MEL-2 melanoma; 10 µM unless noted,45.5% (inactive)
same,growth,EKVX NSCLC; 10 µM unless noted,-82.3% (active) and 54.7% (inactive)
same,growth,SN12C renal; 10 µM unless noted,26.3% (inactive) and 27.6% (inactive)
same,growth,UO-31 renal; 10 µM unless noted,7.59% (active) and 16% (inactive)
same,growth,TK-10 renal; 10 µM unless noted,35.1% (inactive) and 45.8% (inactive)
same,growth,ACHN renal; 10 µM unless noted,17.8% (inactive) and 18% (inactive)
same,growth,CAKI-1 renal; 10 µM unless noted,14% (inactive) and 20.4% (inactive)
same,growth,A498 renal,29% (inactive) and 14.6% (inactive)
same,growth,CCRF-CEM leukemia; 10 µM unless noted,6.23% (active) and 10.7% (inactive)
same,growth,MOLT-4 leukemia; 10 µM unless noted,-8.41% (active) and 1.37% (active)
same,growth,SR leukemia,-11.8% (active) and 1.99% (active)
same,growth,RPMI-8226 leukemia; 10 µM unless noted,47.5% (inactive) and 53.7% (inactive)
same,growth,OVCAR-8 ovarian; 10 µM unless noted,35.4% (inactive) and 28.2% (inactive)
same,growth,OVCAR-5 ovarian; 10 µM unless noted,56.1% (inactive) and 61.3% (inactive)
same,growth,OVCAR-4 ovarian; 10 µM unless noted,64.7% (inactive) and 53.9% (inactive)
same,growth,SK-OV-3 ovarian; 10 µM unless noted,1.69% (active) and 24.6% (inactive)
same,growth,IGROV1 ovarian; 10 µM unless noted,13.9% (inactive) and 13.5% (inactive)
same,growth,OVCAR-3 ovarian; 10 µM unless noted,53.5% (inactive) and 48.2% (inactive)
same,growth,HS 578T breast; 10 µM unless noted,2.57% (active)
same,growth,NCI/ADR-RES ovarian; 10 µM unless noted,41% (inactive) and 47% (inactive)
Nc1ccc2[nH]c(-c3ccccc3)cc(=O)c2c1,growth,SK-MEL-2 melanoma; 10 µM unless noted,78.8% (inactive)
same,growth,EKVX NSCLC; 10 µM unless noted,96.1% (inactive)
same,growth,SN12C renal; 10 µM unless noted,98.2% (inactive)
same,growth,UO-31 renal; 10 µM unless noted,89.9% (inactive)
same,growth,TK-10 renal; 10 µM unless noted,123% (inactive)
same,growth,ACHN renal; 10 µM unless noted,102% (inactive)
same,growth,CAKI-1 renal; 10 µM unless noted,72.2% (inactive)
same,growth,A498 renal,84.2% (inactive)
same,growth,CCRF-CEM leukemia; 10 µM unless noted,67.9% (inactive)
same,growth,MOLT-4 leukemia; 10 µM unless noted,63.8% (inactive)
same,growth,SR leukemia,4.32% (active)
same,growth,RPMI-8226 leukemia; 10 µM unless noted,86.1% (inactive)
same,growth,OVCAR-8 ovarian; 10 µM unless noted,97.4% (inactive)
same,growth,OVCAR-5 ovarian; 10 µM unless noted,94.8% (inactive)
same,growth,OVCAR-4 ovarian; 10 µM unless noted,111% (inactive)
same,growth,SK-OV-3 ovarian; 10 µM unless noted,98.1% (inactive)
same,growth,IGROV1 ovarian; 10 µM unless noted,95.5% (inactive)
same,growth,OVCAR-3 ovarian; 10 µM unless noted,64.3% (inactive)
same,growth,HS 578T breast; 10 µM unless noted,107% (inactive)
same,growth,NCI/ADR-RES ovarian; 10 µM unless noted,70.5% (inactive)
Cc1nn(-c2ccccc2)nc1C(=O)Nc1ccccc1C(=O)NCC1CC1,growth,SK-MEL-2 melanoma; 10 µM unless noted,117% (inactive) and 103% (inactive)
same,growth,EKVX NSCLC; 10 µM unless noted,79.4% (inactive)
same,growth,SN12C renal; 10 µM unless noted,89.2% (inactive) and 45.2% (inactive)
same,growth,UO-31 renal; 10 µM unless noted,95.5% (inactive) and 57.1% (inactive)
same,growth,TK-10 renal; 10 µM unless noted,83.5% (inactive)
same,growth,ACHN renal; 10 µM unless noted,91.8% (inactive) and 19.9% (inactive)
same,growth,CAKI-1 renal; 10 µM unless noted,97.6% (inactive) and 37.7% (inactive)
same,growth,A498 renal,107% (inactive) and 92.8% (inactive)
same,growth,CCRF-CEM leukemia; 10 µM unless noted,86.8% (inactive)
same,growth,MOLT-4 leukemia; 10 µM unless noted,103% (inactive) and 75.6% (inactive)
same,growth,SR leukemia,54.5% (inactive)
same,growth,RPMI-8226 leukemia; 10 µM unless noted,92.9% (inactive) and 92% (inactive)
same,growth,OVCAR-8 ovarian; 10 µM unless noted,95.8% (inactive) and 30.7% (inactive)
same,growth,OVCAR-5 ovarian; 10 µM unless noted,99.6% (inactive) and 86.8% (inactive)
same,growth,OVCAR-4 ovarian; 10 µM unless noted,106% (inactive) and 40.5% (inactive)
same,growth,SK-OV-3 ovarian; 10 µM unless noted,99% (inactive) and 91% (inactive)
same,growth,IGROV1 ovarian; 10 µM unless noted,108% (inactive) and 33.7% (inactive)
same,growth,OVCAR-3 ovarian; 10 µM unless noted,133% (inactive) and 54.2% (inactive)
same,growth,HS 578T breast; 10 µM unless noted,127% (inactive) and 24.2% (inactive)
same,growth,NCI/ADR-RES ovarian; 10 µM unless noted,89.6% (inactive) and 41.4% (inactive)
CC1(C)OB(c2ccc(Cn3cc(F)c(=O)[nH]c3=O)cc2)OC1(C)C,growth,SK-MEL-2 melanoma; 10 µM,113% (inactive)
same,growth,SK-MEL-2 melanoma; 50 µM,41.5% (inactive)
same,growth,EKVX NSCLC; 10 µM,106% (inactive)
same,growth,EKVX NSCLC; 50 µM,72.1% (inactive)
same,growth,SN12C renal; 10 µM,102% (inactive)
same,growth,SN12C renal; 50 µM,80.8% (inactive)
same,growth,UO-31 renal; 10 µM,87.3% (inactive)
same,growth,UO-31 renal; 50 µM,72.8% (inactive)
same,growth,TK-10 renal; 10 µM,102% (inactive)
same,growth,TK-10 renal; 50 µM,79.3% (inactive)
same,growth,ACHN renal; 10 µM,103% (inactive)
same,growth,ACHN renal; 50 µM,92.1% (inactive)
same,growth,CAKI-1 renal; 10 µM,85.7% (inactive)
same,growth,CAKI-1 renal; 50 µM,75.1% (inactive)
same,growth,A498 renal,25.6% [50 µM] (inactive)
same,growth,CCRF-CEM leukemia; 10 µM,112% (inactive)
same,growth,CCRF-CEM leukemia; 50 µM,37.7% (inactive)
same,growth,MOLT-4 leukemia; 10 µM,99.3% (inactive)
same,growth,MOLT-4 leukemia; 50 µM,54.7% (inactive)
same,growth,RPMI-8226 leukemia; 10 µM,107% (inactive)
same,growth,RPMI-8226 leukemia; 50 µM,68.1% (inactive)
same,growth,OVCAR-8 ovarian; 10 µM,106% (inactive)
same,growth,OVCAR-8 ovarian; 50 µM,75.1% (inactive)
same,growth,OVCAR-5 ovarian; 10 µM,97.5% (inactive)
same,growth,OVCAR-5 ovarian; 50 µM,70.4% (inactive)
same,growth,OVCAR-4 ovarian; 10 µM,111% (inactive)
same,growth,OVCAR-4 ovarian; 50 µM,69.9% (inactive)
same,growth,SK-OV-3 ovarian; 10 µM,114% (inactive)
same,growth,SK-OV-3 ovarian; 50 µM,69% (inactive)
same,growth,IGROV1 ovarian; 10 µM,98.8% (inactive)
same,growth,IGROV1 ovarian; 50 µM,44.1% (inactive)
same,growth,OVCAR-3 ovarian; 10 µM,104% (inactive)
same,growth,OVCAR-3 ovarian; 50 µM,4.62% (active)
same,growth,HS 578T breast; 10 µM,100% (inactive)
same,growth,HS 578T breast; 50 µM,37% (inactive)
same,growth,NCI/ADR-RES ovarian; 10 µM,102% (inactive)
same,growth,NCI/ADR-RES ovarian; 50 µM,94.1% (inactive)
